# Columns and labels:
# Assay in all cases: DAPPL (digital affinity profiling via proximity ligation, sequencing); 10 mM Tris-HCl pH 7.5, 50 mM NaCl, 1 mM DTT, 4% glycerol, room temperature, 30 min; GST-TFs on glutathione beads, 16-mer random dsDNA library, 0.1% formaldehyde crosslink after washing; high values mean tight binding
# FLI1 = biological target: T1, FLI1 (Homo sapiens, UniProt Q01543 1-452); conditions: protein: recombinant; tags: N-terminal GST; dsDNA, one strand shown
# T1 sequence: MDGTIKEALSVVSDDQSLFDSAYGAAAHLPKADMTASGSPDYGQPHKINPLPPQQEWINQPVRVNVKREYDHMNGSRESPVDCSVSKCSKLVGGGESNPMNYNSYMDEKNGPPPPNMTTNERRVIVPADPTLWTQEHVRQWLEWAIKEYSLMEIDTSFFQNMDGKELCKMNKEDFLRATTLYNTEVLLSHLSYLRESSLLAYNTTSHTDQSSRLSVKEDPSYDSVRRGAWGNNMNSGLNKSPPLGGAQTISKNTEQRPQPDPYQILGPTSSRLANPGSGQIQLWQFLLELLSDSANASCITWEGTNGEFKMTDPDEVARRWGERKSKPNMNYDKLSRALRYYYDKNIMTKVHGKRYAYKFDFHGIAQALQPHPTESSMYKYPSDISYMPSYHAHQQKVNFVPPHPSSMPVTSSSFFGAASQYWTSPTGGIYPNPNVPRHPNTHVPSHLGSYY
# How it was run: (§1)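 Human transcription factors fused to GST were expressed in yeast, captured on glutathione beads, given DNA barcodes and pooled with a GST-only negative control. Pools were incubated with 200 nmole of a 16-mer random double-stranded DNA library in Tris/NaCl/DTT/glycerol buffer at room temperature for 30 min. They were then washed, crosslinked with 0.1% formaldehyde, proximity-ligated (BsaI/T4 ligase, 1 h, 37 °C), PCR-amplified and sequenced on an Illumina NextSeq500. Binding signal is each 6-mer's read frequency for a factor divided by its frequency for the GST control.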
# ELK1 = biological target: T2, ELK1 (Homo sapiens, UniProt P19419 1-428); conditions: protein: recombinant; tags: N-terminal GST; dsDNA, one strand shown
# T2 sequence: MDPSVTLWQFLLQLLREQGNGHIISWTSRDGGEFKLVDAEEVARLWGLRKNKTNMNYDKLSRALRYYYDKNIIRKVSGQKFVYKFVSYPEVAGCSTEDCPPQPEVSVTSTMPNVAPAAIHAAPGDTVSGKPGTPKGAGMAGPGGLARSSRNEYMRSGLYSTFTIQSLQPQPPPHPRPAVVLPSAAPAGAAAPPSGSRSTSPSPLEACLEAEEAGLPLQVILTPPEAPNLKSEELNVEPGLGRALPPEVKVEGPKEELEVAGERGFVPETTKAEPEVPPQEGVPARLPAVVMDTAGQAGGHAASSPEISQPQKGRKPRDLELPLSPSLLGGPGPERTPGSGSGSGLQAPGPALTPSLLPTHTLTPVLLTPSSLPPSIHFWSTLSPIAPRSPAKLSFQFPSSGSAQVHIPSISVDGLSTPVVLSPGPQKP
# How it was run: as §1
# GABPA = biological target: T3, GABPA (Homo sapiens, UniProt Q06546 1-454); conditions: protein: recombinant; tags: N-terminal GST; dsDNA, one strand shown
# T3 sequence: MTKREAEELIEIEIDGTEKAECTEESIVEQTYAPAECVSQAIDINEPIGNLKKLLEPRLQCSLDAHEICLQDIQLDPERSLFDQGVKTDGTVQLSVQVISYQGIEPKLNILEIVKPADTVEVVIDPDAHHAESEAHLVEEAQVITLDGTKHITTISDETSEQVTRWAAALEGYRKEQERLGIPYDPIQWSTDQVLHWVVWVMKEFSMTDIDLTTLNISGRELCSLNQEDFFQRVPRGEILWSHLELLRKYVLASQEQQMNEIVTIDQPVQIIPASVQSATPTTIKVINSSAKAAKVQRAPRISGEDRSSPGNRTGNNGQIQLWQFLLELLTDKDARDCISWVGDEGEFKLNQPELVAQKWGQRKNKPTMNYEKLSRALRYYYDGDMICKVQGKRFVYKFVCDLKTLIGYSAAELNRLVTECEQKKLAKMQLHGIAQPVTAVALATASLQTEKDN
# How it was run: as §1
# ERG = biological target: T4, ERG (Homo sapiens, UniProt P11308 1-479); conditions: protein: recombinant; tags: N-terminal GST; dsDNA, one strand shown
# T4 sequence: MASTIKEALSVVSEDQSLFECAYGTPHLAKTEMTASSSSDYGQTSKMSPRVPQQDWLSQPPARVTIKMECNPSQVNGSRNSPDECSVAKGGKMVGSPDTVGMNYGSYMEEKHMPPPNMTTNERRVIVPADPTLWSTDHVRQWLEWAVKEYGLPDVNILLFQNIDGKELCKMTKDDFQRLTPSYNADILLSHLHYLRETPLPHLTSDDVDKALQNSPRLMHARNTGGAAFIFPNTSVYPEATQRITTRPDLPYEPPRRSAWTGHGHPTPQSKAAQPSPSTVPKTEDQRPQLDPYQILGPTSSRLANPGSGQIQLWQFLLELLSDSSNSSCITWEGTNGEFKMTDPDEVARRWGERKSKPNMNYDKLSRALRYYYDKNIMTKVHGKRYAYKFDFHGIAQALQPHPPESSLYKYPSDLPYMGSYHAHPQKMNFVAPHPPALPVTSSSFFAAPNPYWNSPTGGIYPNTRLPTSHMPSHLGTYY
# How it was run: as §1
# ELF1 = ELF1 (Homo sapiens, UniProt P32519 1-619); conditions: protein: recombinant; tags: N-terminal GST; dsDNA, one strand shown
# How it was run: as §1
# EHF = biological target: T5, EHF (Homo sapiens, UniProt Q9NZC4 1-300); conditions: protein: recombinant; tags: N-terminal GST; dsDNA, one strand shown
# T5 sequence: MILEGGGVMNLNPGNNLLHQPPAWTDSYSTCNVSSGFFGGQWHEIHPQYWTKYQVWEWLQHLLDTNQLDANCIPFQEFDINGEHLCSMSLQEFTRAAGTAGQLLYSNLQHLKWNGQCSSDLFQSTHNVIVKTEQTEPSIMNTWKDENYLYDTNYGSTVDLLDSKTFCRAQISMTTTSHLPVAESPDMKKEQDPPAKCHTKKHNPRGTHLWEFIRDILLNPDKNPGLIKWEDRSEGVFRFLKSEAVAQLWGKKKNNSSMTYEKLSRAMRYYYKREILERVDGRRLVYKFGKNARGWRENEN
# How it was run: as §1
# SPI1 = SPI1 (Homo sapiens, UniProt P17947 1-270); conditions: protein: recombinant; tags: N-terminal GST; dsDNA, one strand shown
# How it was run: as §1
# SPIB = SPIB (Homo sapiens, UniProt Q01892 1-262); conditions: protein: recombinant; tags: N-terminal GST; dsDNA, one strand shown
# How it was run: as §1
# ELK3 = biological target: T6, ELK3 (Homo sapiens, UniProt P41970 1-407); conditions: protein: recombinant; tags: N-terminal GST; dsDNA, one strand shown
# T6 sequence: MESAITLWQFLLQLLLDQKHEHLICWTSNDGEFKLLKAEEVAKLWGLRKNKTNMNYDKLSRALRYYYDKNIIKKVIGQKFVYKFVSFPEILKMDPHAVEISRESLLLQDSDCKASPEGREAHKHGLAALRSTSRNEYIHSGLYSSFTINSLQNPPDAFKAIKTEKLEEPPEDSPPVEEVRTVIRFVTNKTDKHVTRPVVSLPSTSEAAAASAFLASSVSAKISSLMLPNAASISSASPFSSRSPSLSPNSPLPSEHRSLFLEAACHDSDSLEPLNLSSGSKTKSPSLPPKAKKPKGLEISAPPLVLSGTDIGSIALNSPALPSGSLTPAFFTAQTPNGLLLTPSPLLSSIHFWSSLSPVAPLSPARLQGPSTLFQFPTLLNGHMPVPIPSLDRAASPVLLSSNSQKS
# How it was run: as §1
# FEV = biological target: T7, FEV (Homo sapiens, UniProt Q99581 1-238); conditions: protein: recombinant; tags: N-terminal GST; dsDNA, one strand shown
# T7 sequence: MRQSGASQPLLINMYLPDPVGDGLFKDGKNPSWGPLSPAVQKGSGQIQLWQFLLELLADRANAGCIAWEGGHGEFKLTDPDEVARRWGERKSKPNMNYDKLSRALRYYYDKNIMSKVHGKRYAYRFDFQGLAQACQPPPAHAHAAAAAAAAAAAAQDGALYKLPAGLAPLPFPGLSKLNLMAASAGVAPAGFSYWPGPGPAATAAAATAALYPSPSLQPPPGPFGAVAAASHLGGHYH
# How it was run: as §1
# ETV5 = ETV5 (Homo sapiens, UniProt P41161 1-510); conditions: protein: recombinant; tags: N-terminal GST; dsDNA, one strand shown
# How it was run: as §1
# HSF1 = HSF1 (Homo sapiens, UniProt Q00613 1-529); conditions: protein: recombinant; tags: N-terminal GST; chain copies: 3; dsDNA, one strand shown
# How it was run: as §1
# SPIC = biological target: T8, SPIC (Homo sapiens, UniProt Q8N5J4 1-248); conditions: protein: recombinant; tags: N-terminal GST; dsDNA, one strand shown
# T8 sequence: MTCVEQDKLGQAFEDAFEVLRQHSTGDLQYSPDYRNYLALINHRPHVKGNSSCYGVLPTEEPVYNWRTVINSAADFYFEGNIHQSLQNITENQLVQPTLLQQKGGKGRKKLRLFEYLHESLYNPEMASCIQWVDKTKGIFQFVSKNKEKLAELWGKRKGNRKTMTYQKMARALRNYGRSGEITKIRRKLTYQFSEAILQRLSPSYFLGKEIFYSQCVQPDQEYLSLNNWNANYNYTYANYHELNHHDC
# How it was run: as §1
# ELF4 = ELF4 (Homo sapiens, UniProt Q99607 1-663); conditions: protein: recombinant; tags: N-terminal GST; dsDNA, one strand shown
# How it was run: as §1
# ELK4 = biological target: T9, ELK4 (Homo sapiens, UniProt P28324-2 1-405); conditions: protein: recombinant; tags: N-terminal GST; dsDNA, one strand shown
# T9 sequence: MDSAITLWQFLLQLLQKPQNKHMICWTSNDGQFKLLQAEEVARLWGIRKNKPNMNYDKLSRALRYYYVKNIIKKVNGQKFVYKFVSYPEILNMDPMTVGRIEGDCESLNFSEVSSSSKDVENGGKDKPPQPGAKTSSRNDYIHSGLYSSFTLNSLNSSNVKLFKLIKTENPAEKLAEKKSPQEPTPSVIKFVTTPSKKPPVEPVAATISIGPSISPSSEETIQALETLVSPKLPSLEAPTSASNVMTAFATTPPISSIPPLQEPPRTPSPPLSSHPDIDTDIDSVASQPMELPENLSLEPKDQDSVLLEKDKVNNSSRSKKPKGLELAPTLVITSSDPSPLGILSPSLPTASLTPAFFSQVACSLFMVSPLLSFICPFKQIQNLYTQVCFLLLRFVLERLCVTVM
# How it was run: as §1
# ETV2 = biological target: T10, ETV2 (Homo sapiens, UniProt O00321 1-342); conditions: protein: recombinant; tags: N-terminal GST; dsDNA, one strand shown
# T10 sequence: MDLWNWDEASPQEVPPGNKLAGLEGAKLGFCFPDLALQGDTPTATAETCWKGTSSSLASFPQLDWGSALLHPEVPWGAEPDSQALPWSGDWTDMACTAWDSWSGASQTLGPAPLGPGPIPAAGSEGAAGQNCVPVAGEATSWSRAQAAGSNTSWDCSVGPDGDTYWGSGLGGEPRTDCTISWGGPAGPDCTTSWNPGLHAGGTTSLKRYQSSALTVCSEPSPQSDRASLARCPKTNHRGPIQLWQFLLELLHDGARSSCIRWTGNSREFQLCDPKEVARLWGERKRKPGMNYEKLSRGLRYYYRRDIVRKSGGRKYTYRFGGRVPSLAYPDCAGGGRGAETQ
# How it was run: as §1
# ELF3 = biological target: T11, ELF3 (Homo sapiens, UniProt P78545 1-371); conditions: protein: recombinant; tags: N-terminal GST; dsDNA, one strand shown
# T11 sequence: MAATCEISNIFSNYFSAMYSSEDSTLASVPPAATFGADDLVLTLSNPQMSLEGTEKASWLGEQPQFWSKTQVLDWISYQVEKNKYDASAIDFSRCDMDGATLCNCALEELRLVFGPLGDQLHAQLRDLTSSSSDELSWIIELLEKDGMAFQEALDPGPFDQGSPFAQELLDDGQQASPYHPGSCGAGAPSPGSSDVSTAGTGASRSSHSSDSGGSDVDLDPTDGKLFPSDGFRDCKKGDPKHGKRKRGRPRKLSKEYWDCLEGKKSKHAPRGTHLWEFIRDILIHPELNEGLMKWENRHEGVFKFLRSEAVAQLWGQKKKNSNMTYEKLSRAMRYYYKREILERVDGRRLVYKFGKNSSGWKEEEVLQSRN
# How it was run: as §1
# CRX = CRX (Homo sapiens, UniProt O43186 1-299); conditions: protein: recombinant; tags: N-terminal GST; dsDNA, one strand shown
# How it was run: as §1
# ETV1 = ETV1 (Homo sapiens, UniProt P50549 1-477); conditions: protein: recombinant; tags: N-terminal GST; dsDNA, one strand shown
# How it was run: as §1
# Sequence of CRX (O43186 whole entry): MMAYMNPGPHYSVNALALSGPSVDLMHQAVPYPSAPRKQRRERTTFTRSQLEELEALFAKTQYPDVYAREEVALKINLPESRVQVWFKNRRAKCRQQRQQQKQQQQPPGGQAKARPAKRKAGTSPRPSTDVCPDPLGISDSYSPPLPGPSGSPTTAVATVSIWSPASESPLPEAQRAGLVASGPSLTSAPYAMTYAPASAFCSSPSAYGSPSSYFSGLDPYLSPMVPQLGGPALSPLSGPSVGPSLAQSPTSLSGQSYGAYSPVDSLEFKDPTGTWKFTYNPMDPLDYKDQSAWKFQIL
# Sequence of ELF1 (P32519 whole entry): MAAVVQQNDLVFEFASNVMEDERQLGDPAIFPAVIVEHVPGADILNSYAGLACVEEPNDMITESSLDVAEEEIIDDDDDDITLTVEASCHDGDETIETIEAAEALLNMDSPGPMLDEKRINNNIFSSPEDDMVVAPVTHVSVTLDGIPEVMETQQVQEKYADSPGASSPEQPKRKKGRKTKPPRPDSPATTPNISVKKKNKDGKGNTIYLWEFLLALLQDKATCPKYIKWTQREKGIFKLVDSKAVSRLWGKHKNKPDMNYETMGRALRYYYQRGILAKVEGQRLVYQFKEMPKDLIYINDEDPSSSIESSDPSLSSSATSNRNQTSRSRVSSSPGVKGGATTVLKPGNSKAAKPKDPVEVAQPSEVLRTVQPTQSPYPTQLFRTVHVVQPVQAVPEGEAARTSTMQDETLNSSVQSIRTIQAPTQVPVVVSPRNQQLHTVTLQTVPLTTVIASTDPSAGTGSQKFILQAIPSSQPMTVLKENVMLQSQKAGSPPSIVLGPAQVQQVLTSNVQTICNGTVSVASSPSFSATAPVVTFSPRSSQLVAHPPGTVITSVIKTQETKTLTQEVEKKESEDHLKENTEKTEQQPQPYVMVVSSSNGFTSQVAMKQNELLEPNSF
# Sequence of ETV5 (P41161 whole entry): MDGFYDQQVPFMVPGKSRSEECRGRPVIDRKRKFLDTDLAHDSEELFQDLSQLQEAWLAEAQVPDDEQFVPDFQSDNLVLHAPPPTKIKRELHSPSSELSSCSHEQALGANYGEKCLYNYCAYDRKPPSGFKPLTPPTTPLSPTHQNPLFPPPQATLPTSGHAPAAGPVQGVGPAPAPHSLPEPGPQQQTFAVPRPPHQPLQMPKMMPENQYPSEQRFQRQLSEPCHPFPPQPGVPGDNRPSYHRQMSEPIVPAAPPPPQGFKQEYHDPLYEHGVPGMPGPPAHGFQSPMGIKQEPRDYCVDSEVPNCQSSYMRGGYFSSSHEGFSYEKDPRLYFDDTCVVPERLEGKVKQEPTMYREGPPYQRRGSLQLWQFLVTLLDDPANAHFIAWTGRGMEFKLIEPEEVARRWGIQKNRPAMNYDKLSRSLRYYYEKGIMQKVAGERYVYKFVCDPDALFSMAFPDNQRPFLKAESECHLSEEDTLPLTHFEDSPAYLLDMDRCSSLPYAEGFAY
# Sequence of SPIB (Q01892 whole entry): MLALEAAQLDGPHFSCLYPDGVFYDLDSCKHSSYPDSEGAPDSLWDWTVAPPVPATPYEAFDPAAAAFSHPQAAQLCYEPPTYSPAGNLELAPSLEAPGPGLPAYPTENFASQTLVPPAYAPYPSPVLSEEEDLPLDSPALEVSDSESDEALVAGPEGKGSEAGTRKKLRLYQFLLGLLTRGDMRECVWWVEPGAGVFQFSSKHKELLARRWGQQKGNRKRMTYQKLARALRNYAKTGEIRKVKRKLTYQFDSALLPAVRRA
# Sequence of ELF4 (Q99607 whole entry): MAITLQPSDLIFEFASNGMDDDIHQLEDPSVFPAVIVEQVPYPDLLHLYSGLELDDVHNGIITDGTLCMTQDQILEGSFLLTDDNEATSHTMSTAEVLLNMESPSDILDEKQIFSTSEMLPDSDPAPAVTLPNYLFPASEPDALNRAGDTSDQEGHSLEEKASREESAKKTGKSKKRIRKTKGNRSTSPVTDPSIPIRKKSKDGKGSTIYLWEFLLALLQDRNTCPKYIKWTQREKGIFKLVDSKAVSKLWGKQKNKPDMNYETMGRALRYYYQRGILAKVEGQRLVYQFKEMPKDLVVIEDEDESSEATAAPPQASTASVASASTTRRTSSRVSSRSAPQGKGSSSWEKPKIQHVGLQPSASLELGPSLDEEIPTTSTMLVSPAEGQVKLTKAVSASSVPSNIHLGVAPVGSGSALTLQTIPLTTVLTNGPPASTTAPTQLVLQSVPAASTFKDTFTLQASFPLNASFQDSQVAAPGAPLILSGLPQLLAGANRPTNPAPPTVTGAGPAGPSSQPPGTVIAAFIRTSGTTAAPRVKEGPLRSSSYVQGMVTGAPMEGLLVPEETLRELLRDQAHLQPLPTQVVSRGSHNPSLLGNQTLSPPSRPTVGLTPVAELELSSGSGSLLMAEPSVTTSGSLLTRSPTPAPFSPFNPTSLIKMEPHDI
# Sequence of ETV1 (P50549 whole entry): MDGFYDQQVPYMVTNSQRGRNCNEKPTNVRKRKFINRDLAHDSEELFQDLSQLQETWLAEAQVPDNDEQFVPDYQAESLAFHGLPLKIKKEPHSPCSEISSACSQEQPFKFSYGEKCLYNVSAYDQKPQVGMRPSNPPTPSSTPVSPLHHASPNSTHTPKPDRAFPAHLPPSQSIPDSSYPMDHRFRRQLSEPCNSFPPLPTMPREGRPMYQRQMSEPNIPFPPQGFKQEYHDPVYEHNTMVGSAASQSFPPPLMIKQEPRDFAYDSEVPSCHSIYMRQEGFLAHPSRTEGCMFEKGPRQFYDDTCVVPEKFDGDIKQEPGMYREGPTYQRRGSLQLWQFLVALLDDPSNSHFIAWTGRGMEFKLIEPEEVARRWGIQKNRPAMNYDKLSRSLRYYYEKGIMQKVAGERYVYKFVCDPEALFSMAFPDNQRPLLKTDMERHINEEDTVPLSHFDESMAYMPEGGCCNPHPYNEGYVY
# Sequence of HSF1 (Q00613 whole entry): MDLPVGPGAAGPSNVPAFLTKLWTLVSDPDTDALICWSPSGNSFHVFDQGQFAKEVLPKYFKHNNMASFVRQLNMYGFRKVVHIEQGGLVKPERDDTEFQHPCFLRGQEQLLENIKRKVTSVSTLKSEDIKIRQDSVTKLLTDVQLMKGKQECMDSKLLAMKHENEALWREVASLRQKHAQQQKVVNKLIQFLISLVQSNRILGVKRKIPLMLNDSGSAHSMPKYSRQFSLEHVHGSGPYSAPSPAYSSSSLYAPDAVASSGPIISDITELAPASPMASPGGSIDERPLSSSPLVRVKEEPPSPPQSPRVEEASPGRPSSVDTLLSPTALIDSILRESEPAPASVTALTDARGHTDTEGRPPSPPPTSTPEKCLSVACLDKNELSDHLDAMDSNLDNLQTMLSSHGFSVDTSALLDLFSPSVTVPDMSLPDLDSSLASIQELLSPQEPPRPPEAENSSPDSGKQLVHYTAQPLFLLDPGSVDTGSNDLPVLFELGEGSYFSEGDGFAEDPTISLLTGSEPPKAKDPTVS
sequence,measurement,setting,value
ATTCTA,binding signal,FLI1,"1.34 fold enrichment (6-mer frequency, TF over GST control)"
same,binding signal,ELK1,"1.21 fold enrichment (6-mer frequency, TF over GST control)"
same,binding signal,GABPA,"1.29 fold enrichment (6-mer frequency, TF over GST control)"
same,binding signal,ERG,"1.23 fold enrichment (6-mer frequency, TF over GST control)"
same,binding signal,ELF1,"1.3 fold enrichment (6-mer frequency, TF over GST control)"
same,binding signal,EHF,"1.21 fold enrichment (6-mer frequency, TF over GST control)"
same,binding signal,SPI1,"1.23 fold enrichment (6-mer frequency, TF over GST control)"
same,binding signal,SPIB,"1.22 fold enrichment (6-mer frequency, TF over GST control)"
same,binding signal,ELK3,"1.18 fold enrichment (6-mer frequency, TF over GST control)"
same,binding signal,FEV,"1.14 fold enrichment (6-mer frequency, TF over GST control)"
same,binding signal,ETV5,"1.16 fold enrichment (6-mer frequency, TF over GST control)"
same,binding signal,HSF1,"3.09 fold enrichment (6-mer frequency, TF over GST control)"
same,binding signal,SPIC,"1.26 fold enrichment (6-mer frequency, TF over GST control)"
same,binding signal,ELF4,"1.2 fold enrichment (6-mer frequency, TF over GST control)"
same,binding signal,ELK4,"1.32 fold enrichment (6-mer frequency, TF over GST control)"
same,binding signal,ETV2,"1.26 fold enrichment (6-mer frequency, TF over GST control)"
same,binding signal,ELF3,"1.24 fold enrichment (6-mer frequency, TF over GST control)"
same,binding signal,CRX,"1.84 fold enrichment (6-mer frequency, TF over GST control)"
same,binding signal,ETV1,"1.2 fold enrichment (6-mer frequency, TF over GST control)"

# Reference: publication PMC7862700, “An all-to-all approach to the identification of sequence-specific readers for epigenetic DNA modifications on cytosine”
